Measurements published in PubChem BioAssay.

Assay: probe aDKK1 binding to arrayed compounds – biochemical, biotinylated probe, 635/667 nm fluorescence, primary screen (AID 1099);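 note: score merges 667nm spot fluorescence with signal to noise across triplicate slides; reference of the scale not given here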
Details: small-molecule microarray, higher = more signal

Structure (SMILES)	composite z-score
CC[C@H]1C2=C3C(CC[C@H]4C(OC)OC[C@](C)([C@@H]34)N(C(=O)OC(C)(C)C)C2)C(CO)C1CO (stereo partly drawn)	1.54
CC(C)(C)OC(=O)CC[C@@]1(C(=O)NCc2ccccc2)N=C(c2ccc(OCCCO)cc2)O[C@@H]1c1ccccc1	1.29
CC(C)[Si](OCC[C@H]1O[C@]2(C(=O)N(Cc3ccccc3)c3ccccc32)[C@@H](C)[C@@H]1[Si](C)(C)O)(C(C)C)C(C)C	-0.0907
C[C@H]1COC(=O)[C@H](Cc2ccccc2)NC(=O)[C@@H](C)COC(=O)[C@H](Cc2ccccc2)NC1=O	-0.165
COc1ccc([Si](C)(C)[C@H]2[C@H](CC(=O)N3Cc4ccccc4C[C@H]3CO)O[C@@]3(C(=O)N(Cc4cccc(N5CCOC5=O)c4)c4ccccc43)[C@@H]2C)cc1	-0.158
CO[C@H]1COC(=O)[C@@H](OCc2ccccc2)C=C[C@H](C)[C@@H](OC)COC(=O)[C@H](OCc2ccccc2)C=C[C@@H]1C	-0.46
C=C(COC)C(=O)CC[C@H](OC(=O)c1ccccc1-c1ccccc1C(=O)O)c1cccc(OCCO)c1	-0.0615
Cc1ccc(S[C@]2(C(=O)O)CC(=O)N(Cc3ccccc3)[C@@H]2c2ccc(CO)cc2)cc1	0.638
O=C(O)[C@@H]1Cc2c([nH]c3ccccc23)[C@@H](c2ccccc2)N1	-0.317

Assay: probe aCHRDL2 binding to arrayed compounds – biochemical, biotinylated probe, 635/667 nm fluorescence, primary screen (AID 1100)
Details: small-molecule microarray, higher = more signal

Structure (SMILES)	composite z-score
C=CCN1C(=O)[C@@]2(Cc3ccccc3)N=C(c3ccc(OCCCO)cc3)O[C@H]2c2ccccc21	1.19
CC(=O)Nc1ccc([C@H]2[C@H](C)CC[C@H]3C(=O)N4[C@@H](CC[C@@H](C)[C@@H]4c4ccc(NC(C)=O)cc4)C(=O)N32)cc1	-0.286
COc1cc2c(cc1OC)CN(C(=O)[C@@H]1[C@H]3C(=O)O[C@H](c4ccccc4)[C@H](c4ccccc4)N3[C@H](c3ccccc3OCCO)[C@@]13C(=O)Nc1ccccc13)CC2	-0.73
CCOC(=O)C[C@H]1[C@H](OC(=O)Cc2ccc3c(c2)OCO3)[C@@H](NC(=O)c2ccc3ccccc3c2)c2cc(OCCCO)ccc2N1C(=O)Cc1ccc(OC)cc1	0.0248
CO[C@@H]1COC(=O)[C@H](C)NC(=O)CC=C[C@@H](C)[C@H](OC)COC(=O)[C@H](C)NC(=O)CC=C[C@H]1C	-0.717
CO[C@H]1COC(=O)CC=C[C@H](C)COC(=O)[C@@H](OCc2ccccc2)C=C[C@@H]1C	-1.62
CCCC[C@@H]1C[C@H]1[C@@H](NC(=O)c1ccccc1)c1ccccc1C(F)(F)F	1.05
CO[C@@H]1COC(=O)[C@H](C)NC(=O)CC=C[C@@H](C)[C@H](NS(=O)(=O)c2ccc(C)cc2)COC(=O)CC=C[C@@H]1C	-0.505
CC(=O)NCCCC[C@@H]1NC(=O)[C@H]2C[C@@H](C(=O)NCCCCCCN(C)C)[C@@H](c3cccc(OCCO)c3)N2C1=O	0.649
NC(=O)NCC#Cc1ccc2c(c1)[C@]1(C(=O)N2)[C@H](c2ccccc2OCCO)N2[C@H](c3ccccc3)[C@H](c3ccccc3)OC(=O)[C@H]2[C@@H]1C(=O)N1CCN(c2ncccn2)CC1	0.542
C[C@]1(C(=O)NCc2ccccc2)c2ccccc2C(=O)N(Cc2cc(C(F)(F)F)cc(C(F)(F)F)c2)[C@H]1c1ccc(CO)cc1	0.778
C=C(COC)/C(=C/C[C@@H](OC(C)=O)c1cccc(OCCO)c1)c1cc(C(=O)OC)ccc1OC	0.258
COC(=O)[C@H]1[C@@H]2COc3ccccc3[C@H]2N[C@H]1C(=O)OC	0.0399
CCc1cccc(NC(=O)O[C@H]2[C@H](OC(=O)Nc3ccccc3)[C@@H](OC(=O)Nc3ccccc3)[C@@H](OC)O[C@@H]2CO)c1	0.37
C=CCN1C(=O)[C@]2(O[C@H](CCn3cc(CCO)nn3)[C@@H]([Si](C)(C)c3ccc(OC)cc3)[C@@H]2C)c2cc(NC(=O)c3ccc(OC)cc3)ccc21	0.794
C=C(COC)/C(=C/C[C@H](OC(C)=O)c1ccc(OCCO)cc1)c1cnc2ccccc2c1	-0.146
[N-]=[N+]=NCc1ccccc1C[C@]1(C(=O)N2CCCCC2)N=C(c2ccc(OCCCO)cc2)O[C@H]1c1ccccc1CN=[N+]=[N-]	0.885
CO[C@H]1O[C@H](CO)[C@@H](OC(=O)Nc2ccccc2)[C@H](OC(=O)Nc2ccc3c(c2)OCO3)[C@@H]1OC(=O)Nc1ccc2c(c1)OCO2	0.749
CCOC(=O)C1=C[C@@H](c2ccccc2)N(S(=O)(=O)c2ccc(C)cc2)[C@H]1c1ccc(F)cc1	0.573
